Bioassay records deposited in PubChem by several laboratories.
Sampled rows, rich in hits. Any-hit rate of the full collection: about 1.8%.
NPR2 activator: GC-B (human) receptor activation; P20594; HEK293-GC-B cells, CNP EC30, cGMP TR-FRET; 0% at EC30 CNP, 100% saturating CNP; activation, % at 10 µM; actives 0.11% (n = 370,000); AID 1920062;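 active = activation at 10 µM reaching about 35% in either raw or pattern-adjusted values, limit read from the data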
GC-A act: GC-A (human) enzyme activation. AID 1671463. activation, % at 10 µM. P16066. actives 0.14% (n = 370,000). HEK293 GC-A cells, cGMP TR-FRET, EC30 ANP; 0% at EC30 ANP, 100% saturating ANP; in the data active = activation above about 40%
Myeloid diff MLP: promotes myeloid progenitor differentiation. ER-HoxA9 myeloid progenitors, lysozyme-GFP differentiation, flow cytometry. calls only at 10 µM. actives 1% (n = 360,000);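 active = normalized GFP-positive differentiation at or above the plate's own cutoff, the solvent-only control mean plus 3 SD; inconclusive = no clear call, values can overlap the other calls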;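 also: cells exposed to compound for four days before flow analysis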
Granule exo inh: blocks lytic granule exocytosis. TALL-104 LAMP-1 surface exposure, flow cytometry; cells stimulated with thapsigargin and PMA. inhibition, % at 10 µM. actives 0.66% (n = 360,000). AID 651702;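 active = inhibition above about 55%, limit read from the data; inconclusive = no clear call, values can overlap the other calls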
Granule exo CP1: blocks lytic granule exocytosis; shares compounds with Granule exo inh; AID 651954; actives 11% (n = 1,500); TALL-104 cells, LAMP-1 externalization, flow cytometry; stimulated with PMA plus thapsigargin; inhibition, % at 10 µM; in the data active = inhibition above about 60%
Numbers stand for hits; n = inactive; u = inconclusive; x = no result shown; + = active, no number.

SMILES | NPR2 activator | GC-A act | Myeloid diff MLP | Granule exo inh | Granule exo CP1
CC(=O)c1c(C)nn(-c2ccccc2)c1C | n | n | n | n | x
COc1ccc(C(CCNCc2ccc(N(C)C)cc2)C(C)C)cc1 (stereo not given) | n | n | n | 69.2 | n
Cc1nc2sc(C(=O)NCc3nccs3)c(N)c2c(C)c1Cl | n | n | x | x | x
O=c1c2ccccc2sn1-c1ccccc1F | n | n | n | 68.7 | 102.3
CCCC(=O)Nc1sc2c(c1C#N)CC(C)(C)NC2(C)C | n | n | n | n | x
CCOc1ccccc1CN1CCN(Cc2[nH]c3ccccc3c2C)CC1CCO (stereo not given) | n | n | n | 67.3 | n
COc1ccc(NC(=O)c2ccc(C)o2)c([N+](=O)[O-])c1 | n | n | n | n | x
COC(=O)[C@]12CCCCC=C1N(Cc1ccc3c(c1)OCO3)C(=O)[C@H](CC(=O)NCc1ccc(OC)c(OC)c1)C2 | n | n | n | n | x
CCN(CC)c1ccc2cc(-c3nc(-c4cc5ccccc5oc4=O)cs3)c(=O)oc2c1 | n | n | + | 81.3 | n
CCCCN(CCCC)c1nc(-c2ccncc2)nc2ccccc12 | n | n | n | 92.8 | 68.2
C=CCN1[C@@H](C)COc2cccc(N3CCCC3)c2S1(=O)=O | n | n | x | x | x
O=C(Nc1ccc(F)cc1)OCc1cn(Cc2cccc(F)c2F)nn1 | n | n | x | x | x
COCCNC(=O)C1(C)CCN(C(=O)COc2ccc(Cl)cc2Cl)C1 (stereo not given) | n | n | n | n | x
S=C(Nc1ccccc1I)OC1CCC12CCC(c1ccccc1)CC2 (stereo not given) | n | n | x | x | x
CN1CCN(CCCNC(=O)c2ccc(/C=C3\Sc4ccccc4N(Cc4ccc(F)cc4)C3=O)cc2)CC1 | n | n | n | 64.3 | 76.6
O=C(CSc1nnc(CNC(=O)c2ccco2)o1)Nc1ccc(Cl)cc1 | n | n | n | n | x
COc1ccc(C(=O)C(CN2CCCC2)c2ccccc2)cc1 (stereo not given) | n | n | x | n | x
COc1cccc(NC(=O)Nc2c(-c3ccc(F)cc3)nc3ncccn23)c1 | n | n | x | x | x
O=C(Nc1ccc(N2CCN(c3ncccc3C(F)(F)F)CC2)nc1)c1cccs1 | n | n | n | 74.6 | n
CCc1c(C)c(C#N)c2nc3ccccc3n2c1Nc1c(C)n(C)n(-c2ccccc2)c1=O | n | n | n | 63.9 | n
COc1ccc(CN(C)CC(O)COc2ccc(-c3ccccc3)cc2)cc1OC (stereo not given) | n | n | x | 62.9 | n
Cc1ccc(C(=O)NCCc2ccc(S(=O)(=O)N3CCCC3)cc2)cc1 | n | n | n | 64.5 | n
Cc1ccccc1NC(=O)c1ccc([N+](=O)[O-])o1 | n | n | n | n | x
COc1c2ccoc2c(OC[C@@H](O)C(C)(C)O)c2oc(=O)ccc12 | n | n | n | 63.3 | n
CCCn1c(NCc2ccc3c(c2)OCO3)nc2ccccc21 | n | n | n | n | x
SMILES | NPR2 activator | GC-A act | Myeloid diff MLP | Granule exo inh | Granule exo CP1
O=C(NCc1ccccn1)C1Nc2ccc(C(F)(F)F)cc2C2C=CCC12 (stereo not given) | n | n | n | 64.1 | n
NC(=O)CC[C@H](NC(=O)c1ccc(F)cc1)C(=O)OCC(=O)NCc1ccc(F)cc1 | n | n | n | 56.6 | n
Cc1ccccc1NCc1nc2ccccc2n1C | n | n | n | n | x
CCCCn1c(NCc2ccc3c(c2)OCO3)nc2ccccc21 | n | n | n | 66.7 | n
O=C(c1ccc(Cl)cc1)C(CN1CCCC1)c1ccccc1 (stereo not given) | n | n | x | 59.1 | n
C#Cc1ccc([C@H]2C=C(C(=O)OCC=C)O[C@@H](OCC)[C@@H]2CCCO)cc1 | n | n | n | 78.1 | n
Cc1ccc(-c2nnc(-c3ccc(NC(=O)c4ccco4)cc3)o2)cc1 | n | n | n | 88.5 | n
CC(C)NC(=O)C1(C)CCN1C(=O)c1ccccc1Oc1ccccc1 (stereo not given) | n | n | n | n | x
COc1cc(CN2C(=O)C(CCc3ccccc3)ON=C2c2cnccn2)cc(OC)c1 (stereo not given) | n | n | n | n | x
O=C/C(=C\Nc1ccccn1)c1nc2ccccc2o1 | n | n | n | n | x
CC(=O)c1c(CSc2ccccc2)oc2ccc(O)c(CN(C)C)c12 | n | n | n | 65.7 | n
COC(=O)[C@]12C[C@H](CC(=O)N3CCSCC3)C(=O)N(Cc3ccco3)C1=C[C@H](COCc1ccccc1)O[C@@H]2C | n | n | x | x | x
COC(=O)Cc1c(CSc2ccccc2)oc2ccc(O)c(CN(C)C)c12 | n | n | n | 58.3 | n
CCOc1ccc(CN(C)CC(O)COC(c2ccc(OC)cc2)c2ccc(OC)cc2)cc1 (stereo not given) | n | n | n | 68.9 | n
COC1=CC(=O)c2c(ccc3ncnc(N)c23)C1=O | n | n | x | 88.4 | n
CCOc1ccc(S(=O)(=O)Nc2ccccc2C(=O)NCC2CCCO2)cc1 (stereo not given) | n | n | n | n | x
CC(C)N(Cc1cn(Cc2ccccc2)nn1)S(=O)(=O)c1ccc(F)cc1Br | n | n | x | x | x
CCOC(=O)c1csc(COc2ccccc2Cl)n1 | n | n | n | n | x
COc1cc(OC)cc(C(=O)Nc2ccc(-c3nc4ccccc4o3)cc2)c1 | n | n | n | 99.8 | n
O=C(Nc1ccc2oc(-c3ccccc3F)nc2c1)c1ccc2c(c1)OCCO2 | n | n | n | 85.1 | n
CC(C)(c1ccccc1)c1ccc(OCC(O)CNC2CCN(Cc3ccccc3)CC2)cc1 (stereo not given) | n | n | x | 61.6 | 85.0
Cc1ccc(C2=CCN(C)C(=O)N2c2ccccc2)cc1 | n | n | x | x | x
CCOC(=O)c1c(CSc2ccc(CC)cc2)oc2ccc(O)c(CN(C)C)c12 | n | n | n | 80.4 | n
COc1ccc([C@H]2CC(=O)C=C(c3ccc4[nH]ccc4c3)C2)cc1OC | n | n | n | n | x
CC(C)Nc1nc(NCCOc2ccccc2Cl)c2sc(-c3ccccc3)cc2n1 | n | n | n | 58.1 | n
SMILES | NPR2 activator | GC-A act | Myeloid diff MLP | Granule exo inh | Granule exo CP1
Nc1ccc2c(c1)C1(CCC2)NC(=O)NC1=O (stereo not given) | n | n | n | n | x
O=C(c1ccccc1)c1coc2c1C(=O)c1ccccc1C2=O | n | n | n | n | x
CCc1cc2ccc(C)cc2nc1SCC(=O)NC1CCCC1 | n | n | n | 82.0 | n
Cc1c(C(=O)OC(C)C)[nH]c2c1C(=O)CCC2 | n | n | n | n | x
COC(=O)[C@]12CCCCC=C1N(Cc1cccc3ccccc13)C(=O)[C@H](CC(=O)NCc1ccc(OC)c(OC)c1)C2 | n | n | n | 70.1 | 97.0
COc1ccc(C2C(C(=O)Nc3ccc(C)c(C)c3)CCC(=O)N2c2ccc(OC)cc2)cc1 (stereo not given) | n | n | x | x | x
